Source: PubChem BioAssay
An excerpt weighted towards active compounds, which were near 9.4% of everything screened.
AMA1-RON2 inh – disrupts binding of P. falciparum AMA1 to RON2. AlphaScreen AMA1-biotinylated RON2 peptide binding. 360,000 tested, 0.2% active. AID 720542. Potency, µM (titrated, usually from 58.2 µM), inactives show at the highest dose activity change, negative = inhibition, actives largely listed as inhibitors;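 also: 0% = vehicle wells and -100% = peptide control; nearly all actives have a fitted effect of over 45% in size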
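AMA1 (3D7) with his tag at 25 nM final met compounds first, then biotinylated RON2 peptide at 25 nM; detection used donor plus acceptor beads, 10 µg/mL apiece, read by AlphaScreen after 30 min at room temperature.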
SARS PLP yeast – blocks SARS-CoV papain-like protease in a yeast assay; S. cerevisiae expressing SARS-CoV PLpro, growth rescue; Potency, µM (doses to about 32.9 µM), without a hit: top-dose activity, positive = growth rescue, usual class: activators; 330,000 tested, 0.19% active; AID 485353; calls by dose curve; also: 0% is about no effect; nearly all actives have a fitted effect of over 55% in size
Pf growth 96h – inhibits malaria parasite growth, 96 h | P. falciparum luciferase reporter growth, 96 h | 320,000 tested, 6.9% active | AID 504834 | Potency, µM (titrated, usually from 28.7 µM), for inactives: at the top dose activity change, negative = inhibition, most hits filed as inhibitors; also: % is scaled to controls: 0 for no effect and ±100 for the full control effect
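Parasite growth measured via integrated firefly luciferase reporter in P. falciparum. Infected erythrocytes at 2% hematocrit, 0.05% parasitemia final were treated 96 hours at 37 C under 5% CO2, and luminescence was read.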
Pf growth 48h – inhibits P. falciparum growth in the first generation, 48 h | P. falciparum luciferase growth in erythrocytes, 48 h | Potency, µM (top dose mostly 28.7 µM), for inactives: at the top dose activity change, negative = inhibition, actives largely listed as inhibitors | 310,000 tested, 5.9% active; also: % is scaled to controls: 0 for no effect and ±100 for the full control effect
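Growth was read as firefly luciferase luminescence after a 48 h, 37 C, 5% CO2 exposure of compounds to reporter-bearing P. falciparum cultures (0.1% parasitemia, 2% hematocrit final) in Albumax-supplemented RPMI 1640.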
Numbers without * were called inactive; ? = inconclusive; nt = no result given. Unless noted, calls follow the shape of the dose curve; as a rule, active = well fitted curve in the direction sought with a large enough effect; inconclusive = small, poorly fitted or top-dose-only effect, or another doubt; inactive = no such curve, though single readings can be large; an effect the other way counts as inactive or inconclusive. Potency is read from the fitted curve at half-maximal effect.

SMILES | AMA1-RON2 inh | SARS PLP yeast | Pf growth 96h | Pf growth 48h
CCN(CC)CCNc1ncnc2c1sc1nc(N3CCOCC3)c3c(c12)CCCC3 | 2% | 1% | ? | 9.3µM*
O=C(OCC(=O)N1N=C(c2ccc(Cl)cc2)CC1c1ccco1)c1ccco1 (stereo unspecified) | -5% | 1% | 16% | 58%
Cc1ccccc1S(=O)(=O)Cc1ccc(C(=O)NCCN(C)Cc2ccccc2)o1 | 6% | 5% | 66% | -10%
NS(=O)(=O)c1ccc(CCNC(=O)/C=C/c2ccc(S(=O)(=O)N3CCOCC3)cc2)cc1 | -3% | nt | nt | nt
CCCCCCN1N=C(C)C(C(=O)c2ccc(Cl)cc2)C1=O (stereo unspecified) | 54% | 23% | 33% | 12%
COc1cccc(COc2ccc3c(C)c(Cc4ccccc4)c(=O)oc3c2)c1 | 6% | nt | nt | nt
COc1ccc(OC)c(NC(=O)CN(c2ccc(C)cc2)S(=O)(=O)c2c(C)n[nH]c2C)c1 | -5% | 3% | ? | ?
C[N+]1(CC(=O)OCCCc2ccccc2)CCOCC1 | 13% | 9% | -41% | 15%
CCOc1ccc(-c2nn(-c3ccccc3)cc2/C=C(\C#N)S(=O)(=O)c2ccccc2)cc1C | 6% | 0% | 338% | ?
COc1cc(C(=O)OCc2nc3ccsc3c(=O)[nH]2)c([N+](=O)[O-])cc1OC | -14% | 2% | 5% | -1%
O=C(NCCc1c[nH]c2ccccc12)/C(=C/c1cccnc1)NC(=O)c1cccs1 | -6% | 0% | 29% | -33%
O=C(CN1CCCCCC1)Nc1cccc(NC(=O)CN2CCCCCC2)c1 | 6% | 2% | -17% | ?
CCCC(=O)NC(=S)Nc1cccc(Cl)c1N1CCCCC1 | 24% | -23% | 8.3µM* | 7.4µM*
CCS(=O)(=O)NCc1ccc2c(c1)cc(C)n2C | -11% | -4% | 6.6µM* | ?
O=S(=O)(c1ccc(Cl)cc1)N1CCN(Cc2ccc(O)c3ncccc23)CC1 | -50% | -4% | ? | 1.9µM*
CCN1CCN(C(c2ccc(C(F)(F)F)cc2)c2ccc3cccnc3c2O)CC1 (stereo unspecified) | -22% | -11% | ? | nt
c1ccc2c(c1)NC(c1ccncc1)n1c-2nc2ccccc21 (stereo unspecified) | -9% | -9% | -22% | 2.6µM*
Cc1ccc(C)c(Cn2nnc3c(=O)[nH]c(C4CCCN(C(=O)C5CCCCC5)C4)nc32)c1 (stereo unspecified) | 8% | 2% | 3% | 6.6µM*
Cn1c2ccccc2c2cc(/C=N/NC(=O)c3ccc(N)cc3)ccc21 | 19% | 0% | ? | 13µM*
CCOc1ccc(-n2c(-c3ccccc3)c[n+]3c2CCC3)cc1 | -11% | 0% | ? | ?
COc1cc(N2CCCC2)c(OC)cc1/C=C(/C#N)c1cccc(F)c1 | ? | -10% | nt | 10µM*
COc1ccc2[nH]c(=O)c(C(c3nnnn3C3CCCC3)N3CCN(Cc4ccc5c(c4)OCO5)CC3)cc2c1 (stereo unspecified) | -5% | 4% | ? | 12µM*
Nc1nc2ccc(Br)cc2s1 | 0% | nt | nt | nt
CC(C)c1ccc(NC2CCCN(C(=O)CCc3cnn(C)c3)C2)cc1 (stereo unspecified) | 2% | 0% | 7.4µM* | 1%
COCc1ccc(O)c2ncccc12 | 25µM* | -35% | ? | nt
SMILES | AMA1-RON2 inh | SARS PLP yeast | Pf growth 96h | Pf growth 48h
Cc1ncc(CN2CCCC(C(=O)c3ccc(C(C)(C)C)cc3)C2)s1 (stereo unspecified) | -14% | 0% | ? | ?
Cc1ccc(C(=O)OCc2cn(-c3ccccc3)nn2)cc1 | 1% | -2% | ? | 13µM*
c1cc(CN2CCCCC2)cc(OCCCNc2nc3ccccc3s2)c1 | -17% | nt | 4.8µM* | 13µM*
CCN(CC)c1ccc(NC(=O)CSc2nc3ccccc3c(=O)n2-c2cc(S(=O)(=O)N(C)C)ccc2C)cc1 | ? | -5% | ? | 8.3µM*
O=C(Nc1ccccc1)c1ccc(Nc2c([N+](=O)[O-])cc([N+](=O)[O-])c3ccccc23)cc1 | -26% | -16% | 14% | ?
CC1(C)C(=O)Nc2ccccc2N1C(=O)COC(=O)/C=C/c1ccc(OC(F)F)cc1 | 9% | -3% | -1% | ?
O=c1cc(-c2ccccc2)[nH]c2ccc(F)cc12 | -2% | 9% | 1.5µM* | 0.59µM*
COc1ccccc1-n1c(SCC(=O)Nc2ccc(NC(C)=O)cc2)nc2c([nH]c3ccccc32)c1=O | -16% | 7% | 13µM* | -54%
